Results taken from the supplement of paper PMC6555819.

Test system: LXRb:RXRa (NR concentration 270 nM, RXRa partner concentration 90 nM)
Test: PBM binding z-score (relative to random genomic background probes); higher = stronger binding; sequences stand for … in GC…GCGATTGACAGCGTAGAATGAAGG
Procedure, shortened: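 Random background probes are the reference for binding z-scores. These scores derive from regression-normalized fluorescence on custom Agilent 4×180K protein-binding microarrays incubated 1 h with ligand-free nuclear receptor dimers. Binding was detected with antibodies against each partner (one per run).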

Sequence | PBM binding z-score
CGTACAGGGTCAGCTAGGCCAGAGTAGGGACGGC | 1.94
ACCGAAAGGTCGAGGTGAGTATAGAGAAAGGGAA | 2.69
AATATTAGTTGACTTAGGGCAACCGATACGACGC | 0.405
ACTAGCAGGCCAAGGGTCACTCCAGATTAGTCCG | 2.39
ATCTCTAGGTAACAAAGTTCAGTGAATGCCGAAC | 1.27
TCTAGCAGGCCAGAGGGTCACTTAAGAGGTACGG | 1.05
TCTTGTAGATCATTAGAGGTTAAGAAAGTGCGCT | 2.27
GCTAGTAGTTGAAAGGGCAACCGAATGATTCTCG | 0.605
GCTCGGAGGACAAGGGCAGAGCTTTGTCCGTAGA | -1.04
AGAATGAGGTTAAGATCATGGAAACAGAATACAT | 1.88
AGTAGCAGGCCAAGTTTGGGTCACTCAAACAAAG | 0.549
TCGAGTAGGTTACCAATGGGGCATTAAGCTTTCT | 0.663
CCAACTAGGTCACGAAAGGTCAAAGTCGAATGAC | 7.27
AGAATGAGGTTACCAAAGATCAGGGAAACGCTTG | 3.1
ATCGAAAGGACGTGAGGTGAGTATACAGAAAGGC | -0.468
TCTAGTTGGACACGGAGGTCACACACGACGGGTA | 2.85
CTACCAAGGTGAACAAGGTCATTGATTACTATTC | 3.63
CGAACTAGGTCATTGACAGGACAGTGAGTAGTAA | 1.92
TCTTGTAGATCAACAGGAGGTTATGAAAGATCGA | 0.914
ACTTACGGGTCATCGAGGTTATAGCACGCGTATA | 4.29

Sequence | PBM binding z-score
GCTATCAGTTGAAAGGGCAACCGAATGATTCTCG | 0.46
CGAACGAGGGCATGAGTTGATAGCGAATGCCGAT | -0.0069
TAGCCTAGGTCATGCGGGCCAGAATAGTGTCGGC | 1.79
GCTAGTTGGTCAGTAAAAGGTCACAAACCGGTCG | 3.99
CCTAGTTGGTCAAGGGCACACACGCTATAGGTAC | 0.385
ACAGACGGGTGAGTGAAGGTAACTCAGCTGGACG | -0.488
CCTATTAGTTGACCATAAGGGCAACCTAAGCTCG | 0.701
GGAACGAGGGCAAGTTGATACCAGAGTTTGATGG | 0.373
CCTTACAGGTCACTCCAGGTTATAGCATCGGAGT | 5.43
TTACCAAGGTGAAGGTTGTTGATCCCTCTGTAGA | 0.622
TCAGATAGGTAAACAGGTGAAAGTCCGTAAGTTA | 0.939
AGAATGAGGTTGAGATCAGGGAAACAGAATACAT | 0.224
TCTCGGAGGACACGAAGGTCACAGCTTTCCAGAG | 2.65
TCTCGGAGGACACGAAGGTCAGATCTTTCCAGAG | 1.64
AGAACGAGGGCACGCGGAGTTGATAGCAGAGTAG | 0.259
CCTCAGAGGACAGAAGGTCAGAGCTGTCCGCTTT | 1.24
TCTCGGAGGACACGAAGGTTAGAGCTTTCCAGAG | -0.246
CGTTCAAGGTCAGAGAGGTCAGTGAATGCCGAGT | 4.58
CTTGCTAGGTCATGGTCAGCTAATCTACAGTATG | 1.66
CCTTACGGGTCTCGAGGTTATAGCACGACGAGCG | 0.31
